test: qHTS profiling of inhibitors of Plasmodium falciparum (DD2) proliferation (acoustic dispense); conditions: P. falciparum Dd2 in erythrocytes, SYBR Green DNA, 72 h; at 49.8 µM (top of the series) unless noted

| SMILES | parasite growth, lower = inhibition |
| --- | --- |
| CC(C)C[C@H](NC(=O)[C@H](CCc1ccccc1)NC(=O)CN1CCOCC1)C(=O)N[C@@H](Cc1ccccc1)C(=O)N[C@@H](CC(C)C)C(=O)[C@@]1(C)CO1 | 0.838% |
| Cn1c(=O)c(-c2c(Cl)cccc2Cl)cc2cnc(Nc3cccc(C(=O)O)c3)nc21 | -0.0499% |
| Cn1cc(CNCC2CCN(c3ncc(C(=O)NO)cn3)CC2)c2ccccc21 | 0.158% |
| CCC[C@H](Nc1nc(-c2ccc(NC(=O)NCC)c(OC)c2)ncc1C)c1cccnc1 | 1.45% |
| CC(C)n1nc(-c2ccc3oc(N)nc3c2)c2c(N)ncnc21 | -0.0305% |
| CCC(=O)N1CCN(c2ccc(-n3c(=O)ccc4cnc5ccc(-c6cnc7ccccc7c6)cc5c43)cc2C(F)(F)F)CC1 | 3.68% |
| CC(Sc1nc2ccccc2[nH]1)C(=O)NN=Cc1cc(Br)ccc1O (configuration not stated) | 99.5% [at 4.15 µM] |
| CC(C)N=C(N)N=C(N)Nc1ccc(Cl)cc1 | -0.338% |
| CCc1cc(Nc2nccc(-c3c(-c4ccc(OC)c(C(=O)Nc5c(F)cccc5F)c4)nc4ccccn34)n2)c(OC)cc1N1CCC(N2CCN(S(C)(=O)=O)CC2)CC1 | -0.192% |
| C=CCn1c(=O)c2cnc(Nc3ccc(N4CCN(C)CC4)cc3)nc2n1-c1cccc(C(C)(C)O)n1 | -0.0983% |
| COc1cc([C@@H]2c3cc4c(cc3[C@@H](O[C@@H]3O[C@@H]5CO[C@@H](c6cccs6)O[C@@H]5[C@H](O)[C@@H]3O)[C@H]3COC(=O)[C@H]23)OCO4)cc(OC)c1O | -0.345% |
| CC1(C)N=C(N)N=C(N)N1c1ccc(Cl)cc1 | 3.98% |
| CS(=O)(=O)CCNCc1ccc(-c2ccc3ncnc(Nc4ccc(OCc5cccc(F)c5)c(Cl)c4)c3c2)o1 | 5.58% |
| CCN[C@H]1C[C@H](C)S(=O)(=O)c2sc(S(N)(=O)=O)cc21 | 0.306% |
| CCCCCCCCCCOc1cc2c(=O)c(C(=O)OCC)c[nH]c2cc1OCC | 1.27% |
| CS[C@H]1SC[C@@H]2C(=O)N(C)[C@H](C(C)C)C(=O)OC[C@H](NC(=O)c3cnc4ccccc4n3)C(=O)N[C@H](C)C(=O)N(C)[C@@H]1C(=O)N(C)[C@H](C(C)C)C(=O)OC[C@H](NC(=O)c1cnc3ccccc3n1)C(=O)N[C@H](C)C(=O)N2C | 0.25% |
| COCCn1c2c([n+](Cc3cnccn3)c1C)C(=O)c1ccccc1C2=O | -0.378% |
| Nc1ccc(-c2ccc3ncc4ccc(=O)n(-c5cccc(C(F)(F)F)c5)c4c3c2)cn1 | -0.538% |
| COc1cc(NCc2ccc3nc(N)nc(N)c3c2C)cc(OC)c1OC | -1.45% |
| COc1cc2nc(N3CCCN(C)CC3)nc(NC3CCN(Cc4ccccc4)CC3)c2cc1OC | -0.574% |
| O=C1c2c(O)ccc(O)c2C(=O)c2c(NCCNCCO)ccc(NCCNCCO)c21 | -3.56% |
| CCn1nnc2c(N3CCOCC3)nc(-c3ccc(NC(=O)Nc4ccc(C(=O)N5CCN(C)CC5)cc4)cc3)nc21 | 2.15% |
| CCN(CC)CCNC(=O)c1c(C)[nH]c(C=C2C(=O)Nc3ccc(F)cc32)c1C | -0.534% [at 100 µM] |
| CN[C@@H]1C[C@H]2O[C@@](C)([C@H]1OC)n1c3ccccc3c3c4c(c5c6ccccc6n2c5c31)C(=O)N[C@H]4O | 0.898% |
| CN(C)c1ccc2nc3ccc(=[N+](C)C)cc-3sc2c1 | 11.8% |
| Cn1cnc(=N)c2[nH]cnc21 | 0.26% |
| Cc1[nH]c2ccccc2c1CCNCc1ccc(C=CC(=O)NO)cc1 | -0.777% |

From PubChem BioAssay AID743365 (National Center for Advancing Translational Sciences (NCATS), 2014)
